According to PubChem BioAssay AID1445 (SRMLSC, 2008):
Hit rate of the full screen: of about 220,000 compounds, about 910 (0.41%) were called active.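 How the source made its calls: active means primary inhibition above the hit cutoff, then over 50% inhibition at one or more dose response concentrations (cut at about 23% in these data, passing the limit was not always enough); inconclusive means conflicting primary data, or primary hits not chosen for dose response; inactive means low primary inhibition, or under 50% at every dose.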 The list comes from a sample in which actives are over-represented; it also holds similar structures and randomly drawn compounds. Results with a measured potency or affinity are listed apart.

Each molecule was assayed against Aminopeptidase N (Plasmodium falciparum (isolate 3D7)) (UniProt O96935) (assay: malaria alanyl aminopeptidase activity blockers – biochemical, fluorogenic H-Leu-NHMec substrate, 1536-well (AID 1445;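 further: plate controls were DMSO full reaction for no effect and no enzyme background for full effect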)). Conditions: recombinant M1AAP, H-Leu-NHMec fluorogenic kinetic assay; at 30 µM, hits give high values unless noted.
Chain of Aminopeptidase N (Plasmodium falciparum (isolate 3D7)) (O96935 whole entry, looked up): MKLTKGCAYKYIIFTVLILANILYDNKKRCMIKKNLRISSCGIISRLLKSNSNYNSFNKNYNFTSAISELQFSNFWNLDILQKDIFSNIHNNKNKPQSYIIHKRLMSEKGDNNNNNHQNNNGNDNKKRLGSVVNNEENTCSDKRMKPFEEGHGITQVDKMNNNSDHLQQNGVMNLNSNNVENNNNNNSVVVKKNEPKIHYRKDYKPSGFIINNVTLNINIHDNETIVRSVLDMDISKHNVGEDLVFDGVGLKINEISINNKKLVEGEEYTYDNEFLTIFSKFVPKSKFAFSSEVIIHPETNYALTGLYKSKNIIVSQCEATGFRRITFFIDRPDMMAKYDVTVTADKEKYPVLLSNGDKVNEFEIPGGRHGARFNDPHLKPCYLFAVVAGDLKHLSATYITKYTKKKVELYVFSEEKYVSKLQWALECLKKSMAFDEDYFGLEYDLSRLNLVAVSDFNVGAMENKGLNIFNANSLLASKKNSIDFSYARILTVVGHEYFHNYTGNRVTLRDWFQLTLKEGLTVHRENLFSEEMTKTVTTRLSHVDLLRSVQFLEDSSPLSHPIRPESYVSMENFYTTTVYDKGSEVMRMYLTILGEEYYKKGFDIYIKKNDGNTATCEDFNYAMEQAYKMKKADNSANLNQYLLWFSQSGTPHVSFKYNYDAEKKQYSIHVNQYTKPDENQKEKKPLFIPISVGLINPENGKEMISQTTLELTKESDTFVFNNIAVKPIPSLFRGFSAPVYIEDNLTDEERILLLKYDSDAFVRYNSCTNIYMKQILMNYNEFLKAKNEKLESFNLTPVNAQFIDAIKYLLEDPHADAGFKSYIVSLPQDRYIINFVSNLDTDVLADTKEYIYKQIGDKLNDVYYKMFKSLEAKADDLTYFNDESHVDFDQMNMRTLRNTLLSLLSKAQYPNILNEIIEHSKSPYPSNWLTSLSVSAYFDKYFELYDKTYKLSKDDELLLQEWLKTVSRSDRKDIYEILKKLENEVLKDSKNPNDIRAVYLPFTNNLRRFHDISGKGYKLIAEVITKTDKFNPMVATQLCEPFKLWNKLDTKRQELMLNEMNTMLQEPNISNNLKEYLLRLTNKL
`CCOc1c(Br)cc(C(N)=O)cc1OC` was tested, and the inhibition was 2.69% (inactive). In the case of `CCOc1ccc(CCNC(=O)C2CCCN(c3nn4c(=O)cc(C)nc4s3)C2)cc1` (centres undefined), the inhibition is reported as 1.13% (inactive). `Cc1nn(-c2ccccc2)c(Cl)c1/C=N/Nc1nnc(C)c(=O)[nH]1` was tested, and the inhibition was -2.22% (inactive). With `CC(C)=CC(=O)NCCc1ccccc1` the inhibition was 0.11% (inactive). For `CCCCCc1nc2sc3c(c2c(=O)n1NC(=O)c1ccc([N+](=O)[O-])cc1)CC(C)(C)OC3`, the inhibition was 4.81% (inactive). `O=C(c1cccnc1)N1CCN(c2ccccc2Cl)CC1` was tested, and the inhibition was -11.5% (inactive). For `Oc1ccc(N=Nc2n[nH]c(-c3ccc(Br)cc3)n2)cc1`, the inhibition was 14.1% (inactive). `N#Cc1c(N)sc(=S)c2c1CCCCC2` was tested, and the inhibition was 23.8% (active). In the case of `O=C(NCc1cccs1)C1CCCN(S(=O)(=O)c2cccc3cccnc23)C1` (centres undefined), the inhibition is reported as 21.9% (inactive). `O=c1[nH]c2ccc(Cl)cc2c(-c2ccccc2)c1N1CCOCC1` was tested, and the inhibition was -3.98% (inactive). For `Cc1ccccc1Cn1ccc(NC(=O)c2onc(C)c2Cl)n1`, the inhibition was 2.73% (inactive). For `COc1ccc(CC(=O)N/N=C/c2ccc(-c3ccc(F)cc3)o2)cc1OC`, the inhibition was 6.71% (inactive). `Cc1cc(C)cc(N(C(=O)c2nsc(Cl)c2Cl)C(C(=O)NC2CCCC2)c2ccc(O)cc2)c1` (centres undefined) was tested, and the inhibition was -3.07% (inactive). `O=C(CNC(=O)c1cccc(Br)c1)N/N=C/c1cc(Br)cc(Br)c1O` was tested, and the inhibition was 0.13% (inactive). `COc1cc(C(N)=O)cc(Br)c1OC` was tested, and the inhibition was 23.4% (active). `O=c1c(-c2nc3ccccc3s2)cccn1Cc1ccccc1` was tested, and the inhibition was 25.6% (active). In the case of `CCN(CC)CCC(=O)Nc1cccc2c1C(=O)c1ccccc1C2=O`, the inhibition is reported as 7.62% (inactive). For `CCCc1cc(=O)oc2cc(C)c(CN3CCCC3)c(O)c12`, the inhibition was 13.2% (inactive). For `CCOC(=O)Cc1csc(NC(=O)CC(C)(C)CC(=O)O)n1`, the inhibition was -4.17% (inactive). For `O=C(Nc1cccs1)Nc1ccc(Br)cc1F`, the inhibition was 5.12% (inactive). `CC(C)NCc1c(O)c(Br)cc2oc3c(c12)CCCC3` was tested, and the inhibition was 9.95% (inactive). In the case of `CCCCCCCc1ccc(C2NC(=S)NC3=C2C(=O)c2ccccc23)cc1` (centres undefined), the inhibition is reported as 3.12% (inactive). In the case of `O=C(Nc1ccc(F)cc1)c1ccccc1S(=O)(=O)c1ccccc1[N+](=O)[O-]`, the inhibition is reported as 10.1% (inactive). In the case of `O=C(Cc1sc(Nc2ccccc2)nc1-c1ccccc1)NCc1ccccc1`, the inhibition is reported as 7.32% (inactive). With `CCn1cc(CNC(=O)CSc2nc(-c3ccc(OC)c(OC)c3)cc(C(F)(F)F)n2)c(C)n1` the inhibition was 8.78% (inactive). With `CC(C)CCNC(=O)c1nnc(Cc2ccc(Cl)cc2)o1` the inhibition was 2.74% (inactive). In the case of `Cc1cc(=O)[nH]c(-c2ccccc2O)n1`, the inhibition is reported as 10.9% (inactive). `Cc1cc(C)n(-c2nc3ccccc3nc2N2CCCCCC2)n1` was tested, and the inhibition was 5.75% (inactive). With `COc1cccc(NC(=O)C2CCCN2C(=O)Nc2cccc(F)c2)c1` (centres undefined) the inhibition was 14.7% (inactive). For `Cc1ccccc1C(=O)NC1CCN(CC(=O)Nc2ccc3c(c2)OCO3)CC1`, the inhibition was 10.9% (inactive). `Cc1ccc(C)c(N(C)C(=O)c2cc3c(=O)[nH]c4ccc(C)cc4c3s2)c1` was tested, and the inhibition was -2.28% (inactive). In the case of `CN(C)c1ccc(/C=N/NC(=O)CCCO)cc1`, the inhibition is reported as 16.7% (inactive). In the case of `Oc1ccc(-c2nc(=S)[nH][nH]2)cc1`, the inhibition is reported as 44.3% (inactive). For `N#Cc1c(NC(=O)CCN2C(=O)c3ccccc3C2=O)oc(-c2ccccc2)c1-c1ccccc1`, the inhibition was 5.82% (inactive). For `Cc1onc(-c2c(Cl)cccc2Cl)c1COC(=O)c1ccc(Cl)cc1`, the inhibition was 0.11% (inactive). `COc1cccc(-n2c(SCC(=O)NCc3ccco3)nnc2-c2c[nH]c3ccccc23)c1` was tested, and the inhibition was 16.4% (inactive). For `Cc1ccc(N2C(=O)/C(=C\c3ccco3)SC2=S)cc1`, the inhibition was 2.77% (inactive). With `CC(C)Oc1ccc(NC(N)=O)cc1` the inhibition was 4.7% (inactive). For `CC(=O)c1ccc(NC(=O)CSc2nnc(-c3ccco3)c(-c3ccco3)n2)cc1`, the inhibition was 9.65% (inactive). In the case of `COC(=O)/C=C/c1ccsc1NC(C)=O`, the inhibition is reported as 7.35% (inactive). For `COC(=O)CN1C(=O)C2(C(C#N)=C(N)Oc3cc(C)oc(=O)c32)c2ccccc21` (centres undefined), the inhibition was 1.21% (inactive). `COc1cc([N+](=O)[O-])ccc1-c1ccc(/C=N/NC(=O)OC(C)(C)C)o1` was tested, and the inhibition was 3.22% (inactive). `O=C(NCCc1nc2ccccc2[nH]1)/C(=C/c1ccco1)NC(=O)c1ccc(Br)cc1` was tested, and the inhibition was 3.21% (inactive). In the case of `N#C/C(=N\Nc1ccccc1)C(=N)N1CCCCC1`, the inhibition is reported as -1.69% (inactive). With `Cc1cc(C)nc(NS(=O)(=O)c2cccs2)c1` the inhibition was -0.13% (inactive). With `O=C(O)C(CC1CCCCC1)N1CCS(=O)(=O)CC1` (centres undefined) the inhibition was -6% (inactive). In the case of `COc1ccc2c(c1)C=C(CN1CCN(C(C)C)C(CCO)C1)CO2` (centres undefined), the inhibition is reported as -13.9% (inactive). `CN(C1CCCCC1)S(=O)(=O)c1ccccc1` was tested, and the inhibition was -1.57% (inactive). For `COc1ccc(/C(C)=N\Nc2nc(-c3ccc(Cl)cc3)cc(C(F)(F)F)n2)cc1OC`, the inhibition was -2.08% (inactive). With `CCOc1ccc(N(CC(=O)Nc2ccccc2C(=O)NCc2ccco2)S(C)(=O)=O)cc1` the inhibition was 23.4% (active). In the case of `CCc1cccc(CC)c1NC(=S)NCCc1c(C)[nH]c2ccccc12`, the inhibition is reported as 0.39% (inactive). In the case of `CC(C)CCNC(=O)C(c1ccco1)N(CCCO)C(=O)Cn1nnc(-c2ccc(F)cc2)n1` (centres undefined), the inhibition is reported as 2.71% (inactive). For `C=CCn1c(=N)c(C(=O)NCCCOC)cc2c(=O)n3cc(C)ccc3nc21`, the inhibition was 4.34% (inactive). For `CO/N=C/C(=N\Nc1ccc(OC)cc1)C(=O)c1ccc(OC)cc1`, the inhibition was 12% (inactive). `CC(C)(C)NC(=O)CSc1nnc(SCC(=O)NC(C)(C)C)s1` was tested, and the inhibition was 1.09% (inactive). In the case of `Cc1ccc(NC(=O)C2=C(O)c3sccc3N(C)S2(=O)=O)cc1`, the inhibition is reported as 8.43% (inactive). With `COc1ccc([N+](=O)[O-])cc1NS(=O)(=O)c1ccccc1` the inhibition was 6.84% (inactive). For `CCOP(=O)(OCC)c1nc(-c2cccc3ccccc23)oc1N1CCCCC1`, the inhibition was 15.6% (inactive). `COc1cc(C2C(C#N)=C(N)Oc3n[nH]c(-c4cccnc4)c32)cc(Br)c1O` (centres undefined) was tested, and the inhibition was 17.3% (inactive). With `NS(=O)(=O)c1ccc(CCNC(=O)CN2CCCCC2)cc1` the inhibition was -1.82% (inactive). For `COC(=O)c1ccc(C)c(NS(=O)(=O)c2ccc3c(c2)OCCO3)c1`, the inhibition was 9.88% (inactive). `O=C(c1ccc2c(c1)OCO2)C1CCCN(C2CCN(CCc3ccccc3)CC2)C1` (centres undefined) was tested, and the inhibition was 6.4% (inactive). In the case of `CCCn1c(SCC(=O)Nc2cccc(S(=O)(=O)N(C)C)c2)nc2ccccc2c1=O`, the inhibition is reported as 6.03% (inactive). With `C=CCn1c(SCc2c(C(=O)OC)sc(N)c2C(=O)OC)nnc1-c1ccc(Br)cc1` the inhibition was 6.79% (inactive). In the case of `O=C1C2=C(c3ccccc31)[N+](=O)[C@@H]1CCCC[C@@H]1N2[O-]`, the inhibition is reported as 8.78% (inactive). For `O=C(CCc1nnc(Cc2c[nH]c3ccccc23)o1)NC(C1CC1)C1CC1`, the inhibition was 1.78% (inactive). `CC(=O)Cc1nsc(NC(=O)c2ccc(COc3ccccc3)o2)n1` was tested, and the inhibition was 26.3% (active). `Cc1cc(C)n2nc(C(=O)NNC(=O)c3ccccc3)nc2n1` was tested, and the inhibition was 5.93% (inactive). `OCCC1CN(Cc2c(F)cccc2Cl)CCN1C1CCCC1` (centres undefined) was tested, and the inhibition was -1.58% (inactive). In the case of `COc1cc(/C=C/C(=O)O)cc(S(=O)(=O)N2CCc3ccccc32)c1OC`, the inhibition is reported as 7.41% (inactive). In the case of `S=c1[nH]c(-c2ccccc2)cn1/N=C/c1cccnc1`, the inhibition is reported as 1.39% (inactive). `Cc1ccc(S(=O)(=O)N(Cc2cc3cc4c(cc3[nH]c2=O)OCCO4)CC2CCCO2)cc1` (centres undefined) was tested, and the inhibition was 8.8% (inactive). In the case of `O=C(NC1CCCC1)C(c1ccccc1)N(C(=O)c1ccco1)C1CCCC1` (centres undefined), the inhibition is reported as 17.7% (inactive). With `CC(C)C(=O)NC(=S)Nc1ccc(S(=O)(=O)Nc2nccs2)cc1` the inhibition was 2.01% (inactive). `C=CCOc1ccc(C2c3c(oc4ccccc4c3=O)C(=O)N2CCCN2CCOCC2)cc1` (centres undefined) was tested, and the inhibition was 24.2% (active). For `COc1ccc2cc1Oc1ccc(cc1)C[C@H]1c3c(cc4c(c3Oc3cc5c(cc3OC)CCN(C)[C@@H]5C2)OCO4)CCN1C`, the inhibition was 2.7% (inactive). In the case of `CSc1cccc(NCc2ccc([N+](=O)[O-])cc2)c1`, the inhibition is reported as 7.42% (inactive). In the case of `Cc1nn2c(N3CCCC3)c3c(nc2c1-c1ccccc1)CCC3`, the inhibition is reported as 7% (inactive). In the case of `COC(=O)c1sccc1S(=O)(=O)Nc1ccc(S(N)(=O)=O)cc1`, the inhibition is reported as 2.58% (inactive). `O=C(CSc1nc2ccccc2n1CC(=O)N1CCOCC1)N1CCCC1` was tested, and the inhibition was 1.43% (inactive). For `Cc1cc(Cl)ccc1OCCCC(N)=O`, the inhibition was 1.94% (inactive). For `O=C(Nc1ccc2nc(-c3ccccn3)[nH]c2c1)C1CCCCC1`, the inhibition was -0.77% (inactive). With `CCCCN(CCCC)CC(O)CN1C(=O)NC(C)(C)C1=O` (centres undefined) the inhibition was -3.19% (inactive). With `COc1ccc(/C=C/C(=O)NCCSCc2ccco2)cc1` the inhibition was 8.04% (inactive). `Cc1ccc(-c2cn3cccnc3n2)cc1NC(=O)c1c(-c2ccccc2Cl)noc1C` was tested, and the inhibition was 9.6% (inactive). For `Cc1ccc(S(=O)(=O)c2c(C)nn(-c3ccccc3)c2OC(=O)c2ccco2)cc1`, the inhibition was 6.34% (inactive). For `CCSc1nc(-c2ccccc2)c(C#N)c(=O)[nH]1`, the inhibition was -8.26% (inactive). `CC1CCCN(Cc2c(O)ccc3c(=O)c(-c4nc5ccccc5s4)c(N)oc23)C1` (centres undefined) was tested, and the inhibition was 24.6% (active). For `COc1ccccc1CNC(=O)CN1CCC(NC(=O)c2ccccc2F)CC1`, the inhibition was 8.21% (inactive). For `COc1cccc(OC)c1C(=O)Nn1c(C2CCC2)nc2ccccc2c1=O`, the inhibition was 1.68% (inactive). With `N#Cc1nc(Cc2cccc3ccccc23)oc1NCCCN1CCOCC1` the inhibition was 6.12% (inactive). In the case of `COc1cc(NC(=O)CSc2nnnn2Cc2ccccc2)cc(OC)c1`, the inhibition is reported as -0.13% (inactive). With `Cc1nc(NC2=NCN(CCCN3CCOCC3)CN2)nc2c(C)cccc12` the inhibition was 29.4% (active). With `CSc1nc2c(c(=O)n1-c1ccccc1)SCC2` the inhibition was 9.44% (inactive).
